# Experimental data reported in PubChem BioAssay.
# Active and inactive are the calls of the source.
# How the values were obtained:
# [1] = A549 cell viability effects, profiling panel, calcein-AM fluorescence, 48 h, basal (AID 1162); details: higher = more signal
# [2] = adipocyte viability effects, profiling panel, cell-based, 3T3-L1 adipocytes, calcein-AM fluorescence, 48 h, basal (AID 1163); details: 3T3-L1 adipocytes viability, higher = more signal
# [3] = HepG2 cell viability effects, profiling panel, calcein-AM fluorescence, 48 h, basal (AID 1164); details: higher = more signal
# [4] = MM1S cell viability effects, profiling panel, calcein-AM fluorescence, 48 h, basal (AID 1165); details: higher = more signal;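 further: viability of MM1S multiple myeloma cells under basal unstimulated conditions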
# [5] = basal RPMI8226 viability, no added stimulus, profiling panel, cell-based, calcein-AM fluorescence, 48 h, PK04 Diversity Set (AID 1166); details: RPMI8226 myeloma viability, higher = more signal;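 further: cells grown under basal conditions without added stimulus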
# [6] = basal HepG2 mitochondrial membrane potential changes, profiling panel, cell-based, JC-1 fluorescence, 24 h, 100 nL compound (AID 1167); details: higher = more signal
# [7] = basal 3T3-L1 adipocyte mitochondrial potential changes, profiling panel, cell-based, JC-1 fluorescence, 3T3-L1 adipocytes, 24 h, 100 nL compound (AID 1168); details: JC-1 mitochondrial fluorescence, higher = more signal, called active from +8 up or from −8 down
# [8] = basal RPMI8226 mitochondrial membrane potential changes, profiling panel, cell-based, JC-1 fluorescence, 24 h, 100 nL compound (AID 1169); details: RPMI8226 myeloma, JC-1 mitochondrial potential fluorescence, higher = more signal
# [9] = basal MM1S mitochondrial membrane potential changes, profiling panel, cell-based, JC-1 fluorescence, 24 h, 100 nL compound (AID 1170); details: higher = more signal
# [10] = A549 lung cancer cell viability effects, profiling panel, resazurin fluorescence, 24 h, PK04 Diversity Set (AID 1171); details: higher = more signal, called active from +8 up or from −8 down
# Further: test concentration not given here.
Structure (SMILES),z-score [1],z-score [2],z-score [3],z-score [4],z-score [5],z-score [6],z-score [7],z-score [8],z-score [9],z-score [10]
C=C(COC)C(=O)CC[C@H](OC(C)=O)c1cccc(OCCO)c1,-0.0614,1.55,-0.116,-2.94,-1.07,-0.331,0.715 (inactive),1.18,0.471,-1.07 (inactive)
COc1ccc(C#Cc2ccc3c(c2)[C@]2(C(=O)N3)[C@H](c3ccc(O)cc3)N3[C@H](c4ccccc4)[C@H](c4ccccc4)OC(=O)[C@H]3[C@@H]2C(=O)NC[C@H](O)c2ccccc2)cc1,-1.1,0.72,-0.513,-3,-4.58,-1.8,1.94 (inactive),-1.12,-1.3,-0.475 (inactive)
CC(C)N1C(=O)C[C@@](C(=O)NCc2ccccc2)(c2ccc([N+](=O)[O-])cc2)[C@H]1c1ccc(CO)cc1,-0.508,-0.749,-0.113,-0.0234,-0.0746,0.924,1.08 (inactive),-0.744,0.301,0.0885 (inactive)
O=C1O[C@@H](c2ccccc2)[C@@H](c2ccccc2)N2[C@@H](c3ccc(OCCO)cc3)[C@]3(C(=O)Nc4ccc(C#CC5=CCCCC5)cc43)[C@@H](C(=O)O)[C@H]12,1.09,0.771,-0.128,-3.21,-4.57,-4.12,-4.9 (inactive),-0.946,-1.42,0.872 (inactive)
COc1ccc([Si](C)(C)[C@@H]2[C@@H](CCn3cc([C@H](O)c4ccccc4)nn3)O[C@]3(C(=O)N(Cc4ccc(N5C(=O)c6cccc7cccc5c67)cc4)c4ccccc43)[C@H]2C)cc1,-0.725,1.91,-0.394,-0.709,-1.77,2.05,0.43 (inactive),-0.964,0.209,-1.92 (inactive)
COC(=O)[C@@]1(Cc2ccc(F)cc2)[C@H]2c3cc(C(=O)N(C)C)n(CCc4ccccn4)c3C[C@H]2CN1C(=O)c1ccccc1,-0.619,0.698,-1.39,0.0635,-0.722,-0.0662,-0.539 (inactive),-0.153,0.95,0.429 (inactive)
COC(=O)c1ccc(C(O)C2C=CC3C(=O)N(c4ccccc4)C(=O)C3N2Nc2ccc(C#N)cc2)o1 (stereo not given),0.88,0.0728,2.04,-0.182,-1.52,0.822,-0.559 (inactive),0.111,-0.849,0.276 (inactive)
[N-]=[N+]=Nc1ccccc1[C@H]1OC(c2ccc(OCCCO)cc2)=N[C@@]1(CCS(=O)(=O)c1ccccc1)C(=O)O,0.318,1.69,-0.0825,-1.42,0.682,-3.45,-1.65 (inactive),0.0104,-0.0976,0.315 (inactive)
CC(C)(C)N1CC=CC23O[C@@H]4/C=C\CCCOC(=O)C4[C@H]2C(=O)N(CCO)[C@@H]3C1=O (stereo not given in full),-0.612,1.15,-0.664,0.889,-0.689,-0.388,-0.79 (inactive),-0.0669,1.11,-0.876 (inactive)
C=CCC(OC(C)=O)[C@@H]1[C@@H](N(Cc2ccc(-c3cccc(C(F)(F)F)c3)o2)C(=O)c2ccc(C)cc2)c2cc(OCCCO)ccc2N1C(=O)c1ccc(-c2ccccc2)cc1 (stereo not given in full),1.18,0.345,1.65,1.02,0.657,3.89,-1.29 (inactive),0.866,0.112,-0.0211 (inactive)
O=c1cccc(CCc2ccccc2)o1,-0.0082,-0.519,0.926,-0.441,-0.709,-0.903,-0.352 (inactive),-0.976,0.226,-0.574 (inactive)
COc1c(C)cc(-c2cc3c(c(-c4ccc(Oc5ccccc5)cc4)n2)[Si](C(C)C)(C(C)C)OC3)cc1C,-0.342,-0.616,0.285,-0.66,-0.11,-1.3,-0.528 (inactive),0.103,0.0963,0.624 (inactive)
CCOC(=O)C1=CCC(c2ccc(C#N)cc2)N(S(=O)(=O)c2ccc(C)cc2)C1 (stereo not given),-1.14,-0.68,0.109,-0.548,-0.741,-0.259,0.345 (inactive),-0.516,-1.71,-0.343 (inactive)
COc1ccc(CCN2C(=O)[C@@]3(Cc4ccccc42)c2ccccc2C(=O)N(Cc2ccccc2Cl)[C@H]3c2ccc(CO)cc2)cc1,0.517,-0.0827,0.589,0.23,-0.441,0.308,-0.106 (inactive),-0.316,0.256,-0.343 (inactive)
